For part of these data: Entries with a potency or affinity are not part of this list. The source made the active and inactive calls.
Tests used:
[1] = Ebola virus entry reporter assay, green channel fluorescence
[2] = Ebola virus entry cell assay, ratio channel

| SMILES | outcome [1] | outcome [2] |
| --- | --- | --- |
| C[C@@H]1[C@H](O)[C@@H](C)/C=C/C=C\C=C\C=C\C=C\C=C\C=C\[C@H](O[C@@H]2O[C@H](C)[C@@H](O)[C@H](N)[C@@H]2O)C[C@@H]2O[C@](O)(C[C@@H](O)C[C@@H](O)[C@H](O)CC[C@@H](O)C[C@@H](O)CC(=O)O[C@H]1C)C[C@H](O)[C@H]2C(=O)O (stereo in doubt) | inactive | inactive |
| CCCCCCCN(CC)CCCC(O)c1ccc(NS(C)(=O)=O)cc1 (centres undefined) | inactive | inactive |
| CO/N=C(\C(=O)N[C@@H]1C(=O)N2C(C(=O)O)=CCS[C@H]12)c1csc(N)n1 | inactive | inactive |
| OCC(S)CS (centres undefined) | inactive | inactive |
| CO/N=C(\C(=O)N[C@@H]1C(=O)N2C(C(=O)O)=C(C[N+]3(C)CCCC3)CS[C@H]12)c1csc(N)n1 | inactive | inactive |
| C=CC(N)CCC(=O)O (centres undefined) | inactive | inactive |
| C=CC1=C(C(=O)O)N2C(=O)[C@@H](NC(=O)/C(=N/OCC(=O)O)c3csc(N)n3)[C@H]2SC1 (stereo in doubt) | inactive | inactive |
| CC(C)[C@H](N)C(=O)OCC(CO)OCn1cnc2c(=O)[nH]c(N)nc21 (some centres undefined) | inactive | inactive |
| CCC(=O)NCCC1CCc2ccc3c(c21)CCO3 (centres undefined) | inactive | inactive |
| O=C(OC1C[C@@H]2CC3C[C@H](C1)N2CC3=O)c1c[nH]c2ccccc12 (some centres undefined) | inactive | inactive |
| COc1cc(NS(C)(=O)=O)ccc1Nc1c2ccccc2nc2ccccc12 | inactive | inactive |
| CC(C)C[C@H]1C(=O)N2CCC[C@H]2[C@]2(O)O[C@](NC(=O)[C@@H]3C=C4c5cccc6[nH]c(Br)c(c56)C[C@H]4N(C)C3)(C(C)C)C(=O)N12 | inactive | inactive |
